Measurements reported in PubChem BioAssay (NCI).
This is part of a sample that, as a whole, favours compounds with a hit. Of some 79,000 tested, about 15% had one in any assay. Active and inactive are the calls of the source. No stated cut-off is given here; in the data, active means growth inhibition above about 70%; inactive means the rest.

Columns and labels:
[1] = NCI Yeast Anticancer Drug Screen. Data for the rad50 strain (AID 155);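 further: 0% = growth of vehicle-only cultures of the same strain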; settings: S. cerevisiae rad50 strain growth inhibition, active compounds read high
How it was run: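 Yeast carrying a defined DNA repair defect were exposed to test compounds, and growth was compared with vehicle-treated controls to give percent inhibition.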

[2] = NCI Yeast Anticancer Drug Screen. Data for the mec2-1 strain (AID 157); settings: S. cerevisiae mec2-1 strain, active compounds read high
How it was run: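 mec2-1 yeast strain, carrying an alteration in DNA damage repair or cell cycle control, was exposed to compounds; growth inhibition was measured relative to vehicle-treated controls.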

[3] = NCI Yeast Anticancer Drug Screen. Data for the sgs1 mgt1 strain (AID 161);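 further: 0% = growth of cultures given vehicle only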; settings: S. cerevisiae sgs1 mgt1 strain, active compounds read high
How it was run: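 Yeast cells carrying a defined DNA-repair defect were exposed to test compounds. Growth inhibition was measured relative to vehicle-treated controls.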

[4] = NCI Yeast Anticancer Drug Screen. Data for the cln2 rad14 strain (AID 165);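 further: 0% = growth equal to vehicle treated cultures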; settings: S. cerevisiae cln2 rad14 strain, active compounds read high
How it was run: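 Yeast carrying cln2 and rad14 alterations (cell cycle control and DNA damage repair) were exposed to compounds. Growth inhibition was measured against vehicle-treated controls.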

[5] = NCI Yeast Anticancer Drug Screen. Data for the bub3 strain (AID 167); settings: S. cerevisiae bub3 mutant strain, active compounds read high
How it was run: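 Compounds were applied to a genetically altered yeast strain carrying a cell-cycle control defect. Growth inhibition was scored against vehicle-treated controls.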

[6] = NCI Yeast Anticancer Drug Screen. Data for the mlh1 rad18 strain (AID 175); settings: S. cerevisiae mlh1 rad18 strain growth inhibition, active compounds read high
How it was run: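 Growth inhibition of the yeast strain was measured after compound exposure and expressed relative to vehicle-treated controls. The strain carries defined defects in DNA damage repair.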

[7] = at 5.0 µM (retest, dose inferred, filed as 0.5)
[8] = at 50.0 µM (retest, dose inferred, filed as 5.0)

Measured: growth inhibition

N/N=C(\N)c1ccc2ccc3cccnc3c2n1
active: [1]; [8] 73% | [1]; at 50.0 µM 74% | [2]; [8] 73% | [3]; [8] 77% | [6]; [8] 79%
inactive: [1]; [7] 1% | [2]; [7] 2% | [2]; at 50.0 µM 42.3% | [3]; [7] -2% | [3]; at 50.0 µM 56.8% | [4]; [7] -7% | [4]; [8] 62% | [4]; at 50.0 µM 45.9% | [5]; [7] -3% | [5]; [8] 59% | [5]; at 50.0 µM 41.5% | [6]; [7] 13% | [6]; at 50.0 µM 52.8%

CN(C)CCOc1ccc2c(c1)C(=O)/C(=C\c1ncc([N+](=O)[O-])n1C)C2
active: [1]; [8] 73% | [2]; [8] 89% | [2]; at 50.0 µM 80.3% | [3]; at 50.0 µM 77.4% | [5]; [8] 95% | [6]; [8] 78% | [6]; at 50.0 µM 80.8%
inactive: [1]; [7] 31% | [1]; at 50.0 µM 54.1% | [2]; [7] 21% | [3]; [7] 21% | [3]; [8] 67% | [4]; [7] 22% | [4]; [8] 46% | [4]; at 50.0 µM 59% | [5]; [7] 21% | [5]; at 50.0 µM 34.8% | [6]; [7] 50%

O=C(Nc1cc(Cl)cc(Cl)c1)OCCCl
active: [1]; [8] 87% | [1]; at 50.0 µM 90.8% | [2]; [8] 77% | [2]; at 50.0 µM 93% | [3]; [8] 84% | [3]; at 50.0 µM 93.8% | [4]; at 50.0 µM 92% | [5]; [8] 88% | [5]; at 50.0 µM 92.6% | [6]; [8] 93% | [6]; at 50.0 µM 92.5%
inactive: [1]; [7] 53% | [2]; [7] 32% | [3]; [7] 36% | [4]; [7] 24% | [4]; [8] 63% | [5]; [7] 41% | [6]; [7] 53%

CC(=O)OC1(c2ccccc2)N=C(c2ccccc2)N=C1c1ccccc1 (stereo not given)
active: [6]; at 50.0 µM 70.1%
inactive: [1]; [7] 13% | [1]; [8] 28% | [1]; at 50.0 µM 28.9% | [2]; [7] 4% | [2]; [8] 13% | [2]; at 50.0 µM 19.1% | [3]; [7] 6% | [3]; [8] 37% | [3]; at 50.0 µM 65.8% | [4]; [7] 13% | [4]; [8] 28% | [4]; at 50.0 µM 38.3% | [5]; [7] 13% | [5]; [8] 24% | [5]; at 50.0 µM 41.9% | [6]; [7] 3% | [6]; [8] 39%

C/C(=N\NC(=S)N1CCN(c2ccccn2)CC1)c1ncccn1
active: [4]; at 50.0 µM 83.2% | [5]; at 50.0 µM 93.6% | [6]; at 50.0 µM 86%
inactive: [1]; [7] 2% | [1]; [8] -6% | [1]; at 50.0 µM 32.5% | [2]; [7] -20% | [2]; [8] -10% | [2]; at 50.0 µM 49.9% | [3]; [7] -7% | [3]; [8] -13% | [3]; at 50.0 µM 45.9% | [4]; [7] -2% | [4]; [8] 7% | [5]; [7] -10% | [5]; [8] -9% | [6]; [7] -3% | [6]; [8] 10%

CCCCCC=C(c1cc(Br)cc(C(=O)O)c1O)c1cc(Br)cc(C(=O)O)c1O
active: [1]; [8] 91% | [1]; at 50.0 µM 89.2% | [2]; [8] 95% | [2]; at 50.0 µM 85.8% | [3]; [8] 95% | [3]; at 50.0 µM 82.8% | [4]; [8] 94% | [5]; [8] 94% | [6]; [8] 94% | [6]; at 50.0 µM 88.9%
inactive: [1]; [7] 2% | [2]; [7] 0% | [3]; [7] 0% | [4]; [7] 2% | [4]; at 50.0 µM 67.1% | [5]; [7] 0% | [5]; at 50.0 µM 69% | [6]; [7] 4%

CCCCCC(=O)/C=C/c1ccc(C)cc1
active: [1]; at 50.0 µM 82.6% | [3]; at 50.0 µM 83% | [4]; at 50.0 µM 75% | [6]; at 50.0 µM 81.7%
inactive: [1]; [7] -155% | [1]; [8] -162% | [2]; [7] -47% | [2]; [8] -59% | [2]; at 50.0 µM 56.9% | [3]; [7] -60% | [3]; [8] -65% | [4]; [7] -59% | [4]; [8] -80% | [5]; [7] -59% | [5]; [8] -57% | [5]; at 50.0 µM 61.8% | [6]; [7] -123% | [6]; [8] -131%

O=c1cccccc1[O-].O=c1cccccc1[O-].O=c1cccccc1[O-].[Sm+3]
inactive: [1]; [7] 33% | [1]; [8] 33% | [2]; [7] 19% | [2]; [8] 19% | [3]; [7] 21% | [3]; [8] 21% | [4]; [7] 17% | [4]; [8] 17% | [5]; [7] 11% | [5]; [8] 11% | [6]; [7] 14% | [6]; [8] 14%
active: [1]; at 50.0 µM 91.7% | [2]; at 50.0 µM 92.5% | [3]; at 50.0 µM 90.5% | [4]; at 50.0 µM 90.2% | [5]; at 50.0 µM 93% | [6]; at 50.0 µM 90.4%

O=NN(CCCl)C(=O)Oc1cc(Cl)c(Cl)cc1Cl
inactive: [4]; [7] 37% | [5]; [7] 48%
active: [1]; [7] 71% | [1]; [8] 98% | [1]; at 50.0 µM 87.8% | [2]; [7] 79% | [2]; [8] 100% | [2]; at 50.0 µM 92.7% | [3]; [7] 84% | [3]; [8] 100% | [3]; at 50.0 µM 92.7% | [4]; [8] 99% | [4]; at 50.0 µM 90.5% | [5]; [8] 100% | [5]; at 50.0 µM 92% | [6]; [7] 96% | [6]; [8] 99% | [6]; at 50.0 µM 91%

CCCCC(=O)N/N=C/c1ccc([N+](=O)[O-])s1
active: [1]; [8] 93% | [1]; at 50.0 µM 97% | [2]; [8] 94% | [2]; at 50.0 µM 96% | [3]; [8] 95% | [3]; at 50.0 µM 94.5% | [4]; at 50.0 µM 90.8% | [5]; [8] 94% | [5]; at 50.0 µM 95.7% | [6]; [8] 97% | [6]; at 50.0 µM 97%
inactive: [1]; [7] 9% | [2]; [7] 7% | [3]; [7] 8% | [4]; [7] 1% | [4]; [8] 38% | [5]; [7] -2% | [6]; [7] 7%
